Test [1] in a line: Human pregnane X receptor (PXR) small molecule agonists, qHTS cell viability counter screen (AID 1346977). Further: nearly all actives have a fitted effect of over 50% in size. Further: potency means the concentration at half of the fitted maximal effect. The method, boiled down:
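After a 5hr pre-incubation, PXR-Luc HepG2 cells received compounds plus positive control in DMSO and were kept 24hr at 37C. Cell viability was quantified by fluorescence from CellTiter-Fluor added for the final hour.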
Background: Quantitative high-throughput screening tests each substance at several concentrations.

Test [2] in a line: Caspase-3/7 induction in HepG2 cells by small molecules, qHTS assay (AID 1346978). Further: nearly all actives have a fitted effect of over 15% in size. The method, boiled down:
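Caspase-3/7 induction was measured by Caspase-Glo 3/7 luminescence (30 min, room temperature) after a 17 hr compound exposure of wild-type HepG2 cells seeded at 2,000 per well and pre-incubated 5 hr.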

Test [3] can be described thus: Caspase-3/7 induction in CHO-K1 cells by small molecules, qHTS cell viability counter screen (AID 1346979). Further: nearly all actives have a fitted effect of over 35% in size. Further: potency means the concentration at half of the fitted maximal effect. The method, boiled down: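 Multiplexed with Caspase-Glo 3/7 in CHO-K1 cells, this counter screen added CellTiter-Fluor after 16hr of compound exposure and recorded fluorescence 1hr later.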
Test [4] in a line: Caspase-3/7 induction in CHO-K1 cells by small molecules, qHTS assay (AID 1346980). Further: nearly all actives have a fitted effect of over 15% in size. The method, boiled down: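 Luminescent Caspase-Glo 3/7 read (30min, room temperature) quantified apoptosis induction. Cells were wild-type CHO-K1, treated with compound for 17hr at 37 C and 5% CO2.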
Test [5] can be described thus: Caspase-3/7 induction in HepG2 cells by small molecules, qHTS cell viability counter screen (AID 1346981). Further: nearly all actives have a fitted effect of over 30% in size. Further: potency means the concentration at half of the fitted maximal effect. The method, boiled down:
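Treatment of HepG2 cells with DMSO-delivered compounds ran 16 hr at 37 C following a 5-hr pre-incubation of 2,000 cells/well. CellTiter-Fluor fluorescence, read after 1 hr, served as the viability measure in a qHTS format.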

Test [6] deals with Nuclear receptor subfamily 1 group I member 2 (Homo sapiens) (UniProt O75469). Kind of test: Human pregnane X receptor (PXR) small molecule agonists, qHTS assay (AID 1346982). Further: nearly all actives have a fitted effect of over 35% in size. Further: potency means the concentration at half of the fitted maximal effect. Put shortly:
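Stable HepG2 line reporting PXR-mediated CYP3A4 expression via luciferase. Treatment: 24 hr with compounds in DMSO at 37 C. Detection: ONE-Glo luminescence.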

The target in test [7] is Cytochrome P450 2D6 (Homo sapiens) (UniProt P10635). Kind of test: Cytochrome P450 Family 2 Subfamily D Member 6 (CYP2D6) small molecule antagonists: luciferase reporter qHTS assay (AID 1671196). Further: nearly all actives have a fitted effect of over 50% in size. Further: potency means the concentration at half of the fitted maximal effect. Put shortly: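 Chemicals tested for interference with CYP2D6 activity; proluciferin substrate, NADPH regeneration, 1 h at room temperature, luminescent detection.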
Cytochrome P450 2D6 (Homo sapiens), sequence (P10635 whole entry, looked up): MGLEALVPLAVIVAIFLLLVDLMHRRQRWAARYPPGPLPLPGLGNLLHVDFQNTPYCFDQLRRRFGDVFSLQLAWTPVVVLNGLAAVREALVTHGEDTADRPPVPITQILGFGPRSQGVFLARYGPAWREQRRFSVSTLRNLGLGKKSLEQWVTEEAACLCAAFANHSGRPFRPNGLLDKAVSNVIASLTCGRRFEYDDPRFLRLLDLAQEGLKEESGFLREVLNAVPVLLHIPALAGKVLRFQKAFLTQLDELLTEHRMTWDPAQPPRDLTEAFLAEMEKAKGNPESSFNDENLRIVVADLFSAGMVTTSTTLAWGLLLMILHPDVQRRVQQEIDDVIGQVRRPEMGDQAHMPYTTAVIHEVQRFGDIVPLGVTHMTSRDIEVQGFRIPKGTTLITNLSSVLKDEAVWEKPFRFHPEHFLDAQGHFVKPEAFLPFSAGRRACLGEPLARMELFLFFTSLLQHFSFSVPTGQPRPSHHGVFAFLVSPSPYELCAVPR
For orientation: A reporter such as luciferase makes a cellular process visible.

Molecules are shown by their SMILES. Values without a mark were called inactive. Results filed as inconclusive are left out. Calls of active or inactive are those of the source. The call rests on the fitted dose curve; in most records, active means well fitted curve in the direction sought with a large enough effect in the repeat runs; inconclusive means weak or mixed curves; inactive means no such curve, though single readings can be large; an effect the other way counts as inactive or inconclusive.

Nuclear receptor subfamily 1 group I member 2 (Homo sapiens), sequence (O75469 whole entry, looked up): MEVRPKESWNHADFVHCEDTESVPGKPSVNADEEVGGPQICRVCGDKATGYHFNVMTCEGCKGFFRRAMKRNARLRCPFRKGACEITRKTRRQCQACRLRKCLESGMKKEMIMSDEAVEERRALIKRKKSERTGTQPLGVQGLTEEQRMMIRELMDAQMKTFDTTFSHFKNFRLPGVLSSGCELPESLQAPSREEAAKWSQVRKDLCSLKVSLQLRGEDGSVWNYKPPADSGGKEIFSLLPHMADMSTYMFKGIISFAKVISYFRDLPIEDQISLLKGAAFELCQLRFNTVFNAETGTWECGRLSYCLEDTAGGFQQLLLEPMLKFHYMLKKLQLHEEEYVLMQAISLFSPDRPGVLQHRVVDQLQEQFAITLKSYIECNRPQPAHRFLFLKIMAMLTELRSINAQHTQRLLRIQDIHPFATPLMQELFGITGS

For `CNC(=O)CN(CCN(CCN(CC(=O)[O-])CC(=O)NC)CC(=O)[O-])CC(=O)[O-].O.[Gd+3]`, the Potency result in test [1], in test [2], in test [3], in test [4], in test [5] and in test [6] was “inactive” each time. Also, the Potency entry in test [7] is “inactive”.
In the case of `CC1=CC[C@H](C(C)C)C=C1`, the Potency entry in test [1], in test [2], in test [3], in test [4] and in test [5] was “inactive” in each case. In addition, the Potency in test [6] is 27.3 µM (active); in test [7], 56.4 µM (active).
Turning to `C[Si](C)(CCCN)O[Si](C)(C)CCCN`, the Potency result in test [1], in test [2], in test [3], in test [4], in test [5] and in test [6] was “inactive” throughout. In addition, the Potency in test [7] was 22.4 µM (active).
In the case of `CCOC(=O)Cc1cccc2ccccc12`, the Potency entry in test [1], in test [2], in test [3], in test [4], in test [5] and in test [6] was “inactive” each time. Besides, in test [7], the Potency result is “inactive”.
For `CC(C)Nc1ccc(NC(C)C)c2c1C(=O)c1ccccc1C2=O`, the Potency in test [1] was 14.2 µM (active); in test [3], 25.3 µM (active); in test [5] it was 16 µM (active); in test [6], 1.27 µM (active). The Potency entry in test [2], in test [4] and in test [7] was “inactive” each time.
Regarding `O=[N+]([O-])c1ccc2[nH]ncc2c1`, the Potency entry in test [1], in test [2], in test [3], in test [4], in test [5] and in test [6] was “inactive” each time. Besides, the Potency entry in test [7] was “inactive”.
On to `O=C(NCC1CN(c2ccc(N3CCOCC3=O)cc2)C(=O)O1)c1ccc(Cl)s1` (stereo not drawn), for which the Potency entry in test [1], in test [2], in test [3], in test [4], in test [5] and in test [6] was “inactive” each time. Moreover, in test [7], the Potency result was “inactive”.
Take `CCCCCCCCCCCc1ccccc1`: the Potency entry in test [1], in test [2], in test [3], in test [4], in test [5] and in test [6] was “inactive” in each case. In test [7], the Potency entry was “inactive”.
`CCCCC(CC)COC(=O)CCCCCCCCC(=O)OCC(CC)CCCC` (stereo not drawn): the Potency result in test [1], in test [2], in test [3], in test [4], in test [5] and in test [6] was “inactive” in each case. In test [7], the Potency result was “inactive”.
`O=C(CS)Nc1ccccc1`: the Potency result in test [1], in test [2], in test [3], in test [4], in test [5] and in test [6] was “inactive” throughout. The Potency entry in test [7] is “inactive”.
Take `COc1cc2nc(Cl)nc(N)c2cc1OC`: the Potency result in test [1], in test [2], in test [3], in test [4], in test [5] and in test [6] was “inactive” each time. The Potency entry in test [7] was “inactive”.
With `C=C1[C@H]2CC[C@@H]3[C@H]2C(C)(C)CCC[C@]13C`, the Potency entry in test [1], in test [2], in test [3], in test [4], in test [5] and in test [6] was “inactive” in each case. The Potency result in test [7] was “inactive”.
For `CN(C)CCN(Cc1ccsc1)c1ccccn1`, the Potency result in test [1], in test [2], in test [3], in test [4], in test [5] and in test [6] was “inactive” in each case. The Potency in test [7] was 3.89 µM (active).
With `CC(C)(C)OCC1CO1` (stereo not drawn), the Potency entry in test [1], in test [2], in test [3], in test [4], in test [5] and in test [6] was “inactive” in each case. Besides, in test [7], the Potency result was “inactive”.
As for `C[C@@H]1C[C@H]2[C@@H]3CCC4=CC(=O)C=C[C@]4(C)[C@@]3(F)[C@@H](O)C[C@]2(C)[C@@]1(O)C(=O)COC(=O)c1ccncc1`, the Potency entry in test [1], in test [2], in test [3], in test [4] and in test [5] was “inactive” throughout. Further, the Potency is 1.33 µM (active) in test [6] and 11 µM (active) in test [7].
Regarding `C=CCOC(=O)CCC1CCCCC1`, the Potency entry in test [1], in test [2], in test [3], in test [4], in test [5] and in test [6] was “inactive” in each case. The Potency result in test [7] was “inactive”.
Consider `CCO[Si](CCCCl)(OCC)OCC`, for which the Potency entry in test [1], in test [2], in test [3], in test [4], in test [5] and in test [6] was “inactive” each time. Further, the Potency in test [7] was 22.3 µM (active).
`COS(=O)(=O)C(F)(F)F`: the Potency entry in test [1], in test [2], in test [3], in test [4], in test [5] and in test [6] was “inactive” in each case. Further, in test [7], the Potency entry is “inactive”.
Regarding `OCCNCc1ccccc1`, the Potency result in test [1], in test [2], in test [3], in test [4], in test [5] and in test [6] was “inactive” throughout. The Potency in test [7] is 35.6 µM (active).
For `CC(CC=O)c1ccccc1` (stereo not drawn), the Potency result in test [1], in test [2], in test [3], in test [4], in test [5] and in test [7] was “inactive” throughout. Moreover, the Potency in test [6] is 61.1 µM (active).
As for `Nc1ccccc1S(=O)(=O)c1ccccc1`, the Potency entry in test [1], in test [2], in test [3], in test [4], in test [5] and in test [7] was “inactive” in each case.
On to `CCCNCC(O)COc1ccccc1C(=O)CCc1ccccc1` (stereo not drawn), for which, in test [1], the Potency is 29.8 µM (active). Besides, the Potency entry in test [2], in test [4] and in test [5] was “inactive” each time.
As to `CC(C)(C)Cl`, the Potency result in test [1], in test [2], in test [3], in test [4], in test [5] and in test [7] was “inactive” in each case.
For the molecule `CCCCCCCCCCCC(=O)OC[C@@H](O)[C@H]1OC[C@H](OCCO)[C@H]1OCCO`, the Potency result in test [1], in test [2], in test [3], in test [4], in test [5] and in test [7] was “inactive” each time.
In the case of `CCCCc1nc2cccnc2n1Cc1ccc(-c2ccccc2-c2nnn[nH]2)cc1`, the Potency result in test [1], in test [2], in test [4] and in test [7] was “inactive” in each case. Also, the Potency was 48.6 µM (active) in test [3] and 61.1 µM (active) in test [6].

Values taken from PubChem BioAssay (Tox21).
